# Screening data as filed in PubChem.
# In the library only some 3.6% were active in any assay of this set; here they are far more common.
# D1 antagonist: blocks dopamine activation of the human D1 receptor; P21728; HEK293 TREx D1 cells, calcium flux, dopamine EC80; active compounds read low; activity change, negative = inhibition, % at 10 µM; 3.2% of 360,000 active; in the data active means activity change below about -30%; further: on the % scale 0 is the no-effect control and ±100 the full control effect
# Target sequence (P21728 whole entry, looked up): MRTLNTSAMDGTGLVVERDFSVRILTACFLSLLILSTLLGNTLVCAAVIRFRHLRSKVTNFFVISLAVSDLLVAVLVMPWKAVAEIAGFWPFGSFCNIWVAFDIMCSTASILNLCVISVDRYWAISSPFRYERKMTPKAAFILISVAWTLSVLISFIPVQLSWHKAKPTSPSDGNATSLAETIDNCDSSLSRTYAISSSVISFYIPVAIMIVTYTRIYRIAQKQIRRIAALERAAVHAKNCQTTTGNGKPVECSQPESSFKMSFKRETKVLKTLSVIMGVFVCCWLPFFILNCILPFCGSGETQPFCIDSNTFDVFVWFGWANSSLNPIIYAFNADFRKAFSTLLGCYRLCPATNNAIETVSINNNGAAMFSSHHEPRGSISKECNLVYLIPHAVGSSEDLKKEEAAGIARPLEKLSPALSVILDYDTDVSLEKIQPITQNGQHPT
#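 Inducible Hek293 Trex D1 cells (tetracycline, overnight, 30 C). Calcium dye 30–90 min RT. Antagonist mode: EC80 dopamine added after 180 s compound read.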
# LDHA block: LDHA (human) enzyme inhibition; P00338; purified LDHA, NADH/diaphorase-resazurin fluorescence; active compounds read low; activity change, % (values are at about 110 or 230 µM); 0.15% of 480,000 active; in the data active means activity change below about -30%;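 further: plate controls were DMSO wells for no effect and wells without enzyme for full effect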
#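 LDH5 2 nM; NADH 0.06 mM, pyruvate 0.2 mM; 200 mM Tris pH 7.4, EDTA, Tween-20; 5 min RT. Detection: diaphorase 0.133 mg/mL + resazurin 37 µM, fluorescence ex540/em590 at 0 and 20 min; normalized to enzyme-free and DMSO wells.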
# D1 ag: human D1 receptor agonism | P21728 | HEK293 T-REx D1 cells, calcium flux, agonist mode | activation, % at 2 µM | 1% of 360,000 active; further: 0% is about no effect
#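 Tetracycline-induced HEK293 TREx D1 cells, force-coupled to calcium signalling, were dye-loaded with a no-wash calcium kit. Compound was pin-added after a 10 s baseline. Fluorescence was read kinetically at 1 cycle/s for 180 s, with calcium rises flagged as agonism.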
# D1 potentiator: enhances dopamine response at the human D1 receptor; AID 504651; potentiation, % at 10 µM; P21728; HEK293 TREx D1 cells, calcium flux, dopamine EC20 potentiation; 0.036% of 360,000 active; in the data active means potentiation above about 30%; further: 0% is about no effect
# TRHR ag: TRH receptor (human) agonism. 0.18% of 360,000 active. TRHR cells, calcium flux fluo-8, FDSS agonist mode. AID 493084. P34981. activation, % at 2 µM; further: 0% is about no effect
#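 Steps: seed TRHR cells overnight; add fluo-8 no-wash Ca dye, RT 30 min–1.5 h; record 10 s baseline; pin-transfer compounds; monitor fluorescence 1 cycle/s for the agonist window. Calcium increases flag candidate agonists.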
# TRHR enhancer: TRH receptor (human) allosteric enhancement | TRHR cells, fluo-8 calcium fluorescence, EC20 TRH enhancement | enhancement, % at 2 µM | 0.66% of 360,000 active; in the data active means enhancement above about 30%; further: 0% is about no effect
#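 TRHR-expressing cells loaded with fluo-8 calcium dye were read kinetically (ex 480/em 530) during compound addition, then stimulated with an EC20 of TRH (10 nM final). Enhancement of the Gq-mediated intracellular calcium response was scored.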
# Numbers without * were called inactive; . = no result given; ! = not active in a repeat. Unless noted, no stated cut-off is given here; in the data, active means activation above about 30%; inactive means the rest.
SMILES,D1 antagonist,LDHA block,D1 ag,D1 potentiator,TRHR ag,TRHR enhancer
COc1ccc(NC(=O)CCC(=O)c2ccc(C(C)C)cc2)cc1,-13.5,-2.3,2.2,-4.9,0.6,4.1
CSCC[C@H](NC(=O)OC(C)(C)C)c1nnc(SCc2cccc(F)c2)o1,-27.9,-5.0,3.3,-4.3,0.8,2.7
CCc1ccc(NC(=O)c2cc(=O)c3cc(CC)ccc3o2)cc1,.,-1.3,.,.,.,.
CCCN1CCc2c(sc(NC(=O)c3ccc(S(=O)(=O)N(C)c4ccccc4)cc3)c2C(N)=O)C1,-19.9,-4.2,132.9*,5.6,62.7*,10.1
CC(=O)Nc1ccc(Sc2ncccc2C(=O)Nc2ccc(OC(F)(F)F)cc2)cn1,-60.0*,-2.8,115.3*,18.6,0.2,4.4
O=C(Nc1ccncc1)C1CCN(S(=O)(=O)c2cccc(C(F)(F)F)c2)CC1,-43.5*,0.3,8.4,.,-0.1,6.1
CC(=O)N1N=C(c2cccc([N+](=O)[O-])c2)OC1(C)CC(=O)Nc1ccccc1 (stereo not given),-77.4*,-1.6,1.6,-9.6,-0.2,11.0
CN1CCN(/N=C/c2ccc(Br)cc2)CC1,-33.3*,-0.7,13.2,-7.8,0.5,-4.7
Cc1ccccc1C(=O)Nc1ccc2nc(N3CCN(C4CCCCC4)CC3)cc(C(=O)O)c2c1,.,31.9,.,.,.,.
N=C1/C(=C/c2coc3ccccc3c2=O)C(=O)N=C2SC(c3ccco3)=NN12,6.5,-8.1,16.0,9.3,6.1,-2.3
O=C(CSc1nnc(CNc2ccccc2)o1)N1CCN(C(=O)c2ccco2)CC1,-38.2*,-1.8,0.2,-4.5,-0.1,-1.1
CN(C)/N=C/c1ccc(Sc2ccccc2[N+](=O)[O-])o1,-33.0*,-2.4,1.7,-5.7,-1.6,-1.6
COc1ccccc1NC(=S)NC(=O)Cc1ccc(Cl)cc1,-43.2*,0.0,57.5*,-5.5,5.3,-21.2
NS(=O)(=O)c1ccc(NC(=S)N2CCN(c3cccc(Cl)c3)CC2)cc1,-8.5,-9.8,3.8,-2.5,0.0,-0.8
Cc1ccc(S(=O)(=O)c2nnn3c2nc(NC2CCCCC2)c2sccc23)cc1C,-39.0*,-5.2,14.9,-6.2,-0.2,24.5
Cc1[nH]n(C(N)=S)c(=O)c1N=Nc1cccc(C(F)(F)F)c1,-3.3,-6.0,-0.6,-5.3,-2.3,4.5
CC(=O)Nc1ccc(Sc2ncccc2C(=O)Nc2cc(Cl)cc(Cl)c2)cn1,-19.0,-7.1,24.5,-5.2,2.3,5.2
Cc1nn(C)c(C(=O)NCc2ccc(Cl)cc2)c1Cl,-62.5*,-5.5,11.9,-10.2,0.1,-25.1
Cc1cc(NC(=O)CCNC(=O)c2ccc3ccccc3c2)n[nH]1,.,1.7,.,.,.,.
N#C/C(=C/c1ccc(-c2ccccc2[N+](=O)[O-])o1)C(N)=O,-41.0*,6.6,-0.5,-10.6,0.7,-2.4
CCOc1ccc(C(=O)Nc2ccc(N3CCN(C)CC3)cc2)cc1Br,-34.6*,-3.5,3.8,-7.9,-0.4,-10.6
CCC1CCC(N2CCN(c3ccc(F)cc3)CC2)CC1 (stereo not given),-46.2*,1.5,1.3,-8.2,-0.2,-2.3
CCc1ccccc1N(C)S(=O)(=O)c1ccc2[nH]cc(C(=O)O)c(=O)c2c1,-13.5,-41.5*,-2.1,-2.9,-0.5,12.6
CCOC(=O)c1c(C)[nH]c(C(=O)COC(=O)C(C)N2C(=O)C3CCCCC3C2=O)c1C (stereo not given),-24.6,-0.8,8.8,-2.8,-0.7,-6.9
Cc1noc(C)c1C(=O)OCC(=O)N(C)C1CCS(=O)(=O)C1 (stereo not given),-79.5*,-11.1,3.8,-1.8,0.2,2.5
Cc1cc(NS(=O)(=O)c2ccc(NC(=O)COc3c(C)cc(Br)cc3C)cc2)no1,5.5,-6.5,88.2*!,-6.1,-0.8,2.5
CCCn1c2c(c(=N)c3c1CCC3)CCCC2,-2.4,-36.1*,0.6,-2.3,0.5,25.7
COc1ccc(CNC(=O)C(C)OC(=O)c2cc(Cl)c[nH]2)cc1 (stereo not given),.,-0.6,.,.,.,.
O=C(CCC(=O)N1CCOc2ccc(Cl)cc21)NCCCN1CCC(Cc2ccccc2)CC1,-41.1*,-0.8,12.6,-19.1,1.0,8.0
